High-throughput results as filed in PubChem BioAssay.
Shown are actives, neighbours in structure and some others; about 1.3% of the full set was active somewhere.
BCLXL inh = inhibitors of human Bcl-xL, primary screen, biochemical, fluorescence polarization, HTS | AID 2129, 2009 | 320,000 tested, 0.7% active | Bcl-2-like protein 1 (Homo sapiens), Q07817 | inhibition, % at 10.9 µM | GST-Bcl-xL / FITC-Bim BH3 peptide fluorescence polarization;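 active = inhibition above the mean of all tested compounds plus 3 SD, cutoff set per campaign, cut at about 30% in these data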;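 also: inhibitors lower millipolarization by displacing the labeled peptide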
Target sequence (Q07817 whole entry, looked up): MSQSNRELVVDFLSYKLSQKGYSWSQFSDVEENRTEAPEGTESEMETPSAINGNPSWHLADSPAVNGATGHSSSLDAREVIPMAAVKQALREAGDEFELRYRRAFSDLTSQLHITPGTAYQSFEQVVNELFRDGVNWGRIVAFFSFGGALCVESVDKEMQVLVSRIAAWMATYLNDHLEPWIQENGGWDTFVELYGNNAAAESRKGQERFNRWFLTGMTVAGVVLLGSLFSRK
EBV gp42 block = Epstein-Barr virus gp42 inhibitors, primary screen, biochemical, uHTS, fluorescence polarization; 220,000 tested, 0.42% active; Glycoprotein 42 (Epstein-Barr virus (strain AG876)), Q1HVG2; Fluorescence polarization binding assay, mP read-out; inhibition, % (tested at 21.74 µM); in the data active = inhibition above about 50%
GLD-1 RNA inh = GLD-1/TGE RNA complex disruptors, primary screen, biochemical, fluorescence polarization; 320,000 tested, 0.44% active; purified GLD-1 + fluorescein TGE RNA; inhibition, % at 5.96 µM; Female germline-specific tumor suppressor gld-1 (Caenorhabditis elegans), Q17339; AID 2280, 2010;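 active = percent inhibition above a per-plate cutoff, the plate mean of test compounds plus 3 SD, cut at about 30% in these data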
eLon inh = inhibitors of E. coli Lon protease, primary screen, biochemical, fluorescence polarization; 360,000 tested, 0.42% active; P0A9M0; inhibition, % at 7.94 µM; purified E. coli Lon protease; in the data active = inhibition above about 13%, passing the limit was not always enough
MEX-5 binding = MEX-5 zinc finger RNA-binding disruptors – biochemical, C. elegans, fluorescence polarization, MLPCN library, primary screen | MEX-5/FITC-TCR2 RNA binding; active compounds read low | activity score (negative = inhibition of binding), % at 10 µM | 300,000 tested, 0.38% active;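 active = inhibition past about -25% in most replicates, and total fluorescence under double the plate's negative control median, limit read from the data; inconclusive = replicates evenly split on the limit, or fluorescence at least double controls; inactive = too little inhibition in most replicates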
Hits are given with their value; n = inactive; u = inconclusive; x = no result shown; + = active, no number.

SMILES | BCLXL inh | EBV gp42 block | GLD-1 RNA inh | eLon inh | MEX-5 binding
CC(=O)Nc1ccc(C(=O)CN2C(=O)NC3(CCOc4ccccc43)C2=O)c(F)c1 (configuration not stated) | n | x | n | n | x
Cc1cc(=O)n(CCO)c(O)c1C#N | n | n | n | n | n
CSc1ncccc1C(=O)OCC(=O)N(CC(C)C)C1CCS(=O)(=O)C1 (configuration not stated) | n | n | n | n | n
CCn1ccc(C(=O)NC2C(=O)N3C(C(=O)O)=C(C)CSC23)n1 (configuration not stated) | n | n | n | n | x
Clc1ccc(C2Nc3cccc4cccc(c34)N2)cc1 | 44 | x | n | n | n
COc1cccc2c1C(=O)c1c(O)c3c(c(O)c1C2=O)C[C@@](O)(C(=O)CO)C[C@@H]3O[C@H]1C[C@H](N)[C@@H](O)[C@H](C)O1 | + | x | + | + | u
O=C(NC1CC1)c1cccc2c1C(=O)c1ccc(N3CCC(Cc4ccccc4)CC3)cc1S2(=O)=O | x | x | 44.6 | n | x
O=C(CSc1nc(-c2ccccc2)nc2c1Cc1ccccc1O2)Nc1ccccc1 | n | n | n | x | n
CCCNS(=O)(=O)c1ccc(CCC(=O)NCc2ccc3c(c2)OCO3)cc1 | n | n | n | n | -36
O=C1CCCc2c1sc1nc3n(c(=O)c21)CCCCC3 | n | n | n | n | n
CCOC(=O)c1c(-c2ccc(C)o2)csc1NC(=S)NC(=O)c1cccs1 | n | n | n | n | -34
O=S(=O)(O)c1cc(Cl)cc(N=Nc2ccc(O)cc2O)c1O | x | x | x | n | x
CC1CCCCC12NC(=O)N(Cn1nnc3ccccc3c1=O)C2=O (configuration not stated) | n | n | 31 | n | n
COC(=O)c1cc(-c2ccccc2)sc1N | n | n | n | n | n
Cn1c(=O)c2c(C(=O)O)cc(-c3ccccc3)nc2n(Cc2ccccc2)c1=O | 38 | x | n | n | n
CC(C)NS(=O)(=O)c1ccc(CCC(=O)NCc2ccc3c(c2)OCO3)cc1 | n | n | n | n | n
O=C(CSc1nc(-c2ccccc2Cl)ns1)NCc1ccc2c(c1)OCO2 | 63.0 | n | n | n | n
Cc1ccc2nc3c(cc(C(=O)NCc4ccco4)c(=N)n3C3CCCC3)c(=O)n2c1 | 69 | x | 37 | n | n
CC(C)(C)CNC(=O)c1cccc2c1C(=O)c1ccc(N3CCCC3)cc1S2(=O)=O | x | x | 31.6 | n | x
CC(=O)c1ccc(NC(=O)C2Cc3ccccc3CN2C(=O)c2ccccc2)cc1 (configuration not stated) | n | n | n | n | n
CCOC(=O)C1=C(O)/C(=C\c2cccc(OC)c2)N=C1C | n | n | n | n | n
CC1=NOC(=O)/C1=C\c1ccc(-c2cccc(Cl)c2)o1 | n | n | n | n | n
N#Cc1ccc(-c2nc3ccc(Cl)cn3c2Cc2ccsc2)cc1 | x | x | x | n | x
Cc1cc(NC(=O)Nc2ccccc2F)ccc1Br | n | n | n | n | n
CC1(OC(=O)C2CCCC2)C(=O)C=C2C=C3CCCN3C=C2C1=O (configuration not stated) | n | x | n | x | n
SMILES | BCLXL inh | EBV gp42 block | GLD-1 RNA inh | eLon inh | MEX-5 binding
CCn1c2ccccc2c2cc([N+](=O)[O-])ccc21 | n | n | n | n | n
COc1ccccc1/C=C/C=C1\Oc2c(ccc(O)c2CN2CCN(CCO)CC2)C1=O | 40 | n | n | n | u
N#CC1=C(N)C(C#N)(C#N)C(c2ccc[nH]2)C2CCCC=C12 (configuration not stated) | 67 | n | 77 | n | n
Cc1cc(-c2ccc(N=Nc3c(S(=O)(=O)O)cc4cc(S(=O)(=O)O)cc(N)c4c3O)c(C)c2)ccc1N=Nc1c(S(=O)(=O)O)cc2cc(S(=O)(=O)O)cc(N)c2c1O | 65.3 | x | n | x | x
O=C(N/N=C/c1ccc(O)c(O)c1)N/N=C/c1ccc(O)c(O)c1 | x | x | x | n | -39.4
CCCCOc1ccc(C2OC34CCCCC3C(C#N)(C#N)C2(C#N)C(=N)O4)cc1 (configuration not stated) | 137 | n | 92 | n | x
Cc1ccccc1-n1c(SCC(=O)NC2CC2)nc2ccccc2c1=O | x | x | x | n | x
Cc1ccc(NC(=O)CSc2nnc3c(n2)[nH]c2ccccc23)cc1 | n | x | n | n | n
